{"source": "PubChem BioAssay AID493170", "about": "(National Center for Advancing Translational Sciences (NCATS), 2011)", "note": "Records with an inconclusive call do not appear. Unmarked numbers belong to inactive results. The source made the active and inactive calls. Calls follow the shape of the dose curve; as a rule, active = well fitted inhibition curve with a large enough effect; inconclusive = small, poorly fitted or top-dose-only effect, or effect the other way; inactive = flat fitted curve, though single readings scatter. % is scaled to controls: 0 for no effect and ±100 for the full control effect; potency is read from the fitted curve at half-maximal effect.", "data": [{"biological_target": "Ubiquitin carboxyl-terminal hydrolase 2 (Homo sapiens) (UniProt O75604)", "sequence (O75604 whole entry, looked up)": "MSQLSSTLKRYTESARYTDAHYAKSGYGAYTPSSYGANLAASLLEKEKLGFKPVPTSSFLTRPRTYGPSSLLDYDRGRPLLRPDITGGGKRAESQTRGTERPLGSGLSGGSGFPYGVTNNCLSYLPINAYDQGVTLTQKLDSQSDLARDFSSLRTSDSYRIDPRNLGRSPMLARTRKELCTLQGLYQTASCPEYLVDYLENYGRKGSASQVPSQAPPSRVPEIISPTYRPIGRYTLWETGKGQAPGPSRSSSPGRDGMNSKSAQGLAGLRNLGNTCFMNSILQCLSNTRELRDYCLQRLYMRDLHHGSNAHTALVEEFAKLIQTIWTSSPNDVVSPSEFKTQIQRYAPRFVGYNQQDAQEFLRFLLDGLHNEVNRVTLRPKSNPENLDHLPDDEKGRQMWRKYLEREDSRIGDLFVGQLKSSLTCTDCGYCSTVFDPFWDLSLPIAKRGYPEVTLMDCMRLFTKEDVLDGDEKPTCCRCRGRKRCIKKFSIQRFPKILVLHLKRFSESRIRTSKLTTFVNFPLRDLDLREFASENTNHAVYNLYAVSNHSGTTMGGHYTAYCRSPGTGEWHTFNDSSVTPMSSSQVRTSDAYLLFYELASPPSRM", "assay": "Ub-rhodamine 110 based assay for inhibitors Ubiquitin-specific Protease USP2a; also: nearly all actives have a fitted effect of over 50% in size", "conditions": "USP2a Ub-rhodamine110 cleavage, fluorescence; series mostly up to 38.3 µM; activity change, negative = inhibition: at the top concentration", "from_the_text": "NIH Molecular Libraries Probe Centers Network [MLPCN] NIH Chemical Genomics Center [NCGC] MLPCN Grant: XO1-MH079852-01 PI Name: Nicholson, Ben. Progenra Inc, Malvern, PA NCGC Assay Overview: Homeostasis of cellular proteins is maintained through a combination of synthesis and degradation. The pathway that accounts for the majority of protein degradation is the ubiquitin-proteasomal pathway. Ubiquitin (Ub) is highly conserved in all cells and the generation of a multi-Ub chain typically targets proteins for degradation by the proteasome. However, ubiquitination is highly reversible and dynamic. Deubiquitination, the reverse process, is catalyzed through the action of enzymes referred to as isopeptidases or deubiquitinating enzymes (DUBs). This group of enzymes is collectively responsible for maintaining adequate pools of free ubiquitin and regulating the ubiquitination status of cellular proteins. The class of DUBs referred to as the ubiquitin-specific proteases (USP) family functions endoproteolytically to cleave Ub chains from a wide range of protein substrates. USP2a deubiquitinates fatty acid synthase (FASN) which has recently been identified as an emerging oncology target. To identify inhibitors of USP2a a cell-free assay was employed. This assay measures cleavage of a profluorescent substrate (Ub-Rhodamine 110; Boston Biochem Cat#: U-555) by USP2a. The assay gives a fluorescent read-out at excitation/emission wavelengths of 485/531. The USP2a enzyme was provided by Progenra, Inc. licensed for sale by LifeSensors, Inc.\nNCGC Assay Protocol: The assay buffer, prepared fresh at the day of the assay, contains 20mM Tris-HCl pH 8.0, 2mM CaCl2, 2mM beta-Mercaptoethanol, 0.05% CHAPS. 3uL of 10 nM (5 nM final) USP2a, was dispensed into a medium-binding black solid Kalypsys 1,536 well plate using the Kalypsys dispenser. The assay plate was then pinned with 23nL compounds in DMSO with a Kalypsys pintool in columns 5-48 (0.3% final DMSO concentration). The negative control was buffer/DMSO only in column 3. The assay plate is incubated at RT for 30min. Subsequently, 3uL of 300 nM Ub-Rhod110 (150 nM final) was dispensed into the plate using a Kalypsys dispenser. Plates were read after every minute for 7 min on a ViewLux (Perkin Elmer) plate reader using the following wavelengths: Ex 485nm /Em 531nm. Data were normalized to the AC100 inhibition (buffer alone). Concentration-response curves were fitted to the normalized data and the concentration-response curves were then classified based on curve quality (r2), response magnitude and degree of measured activity. The time zero reading was used to flag fluorescence artifacts.", "units": {"activity change, negative = inhibition": "%"}, "values": [{"compound": "O=C(COc1ccc(S(=O)(=O)N2CCOCC2)cc1)N1CCN(Cc2ccc3c(c2)OCO3)CC1", "activity change, negative = inhibition": -0.487}, {"compound": "O=C1NC(=O)[C@]2(Cc3ccccc3N3CCN(c4ccccc4)CC32)C(=O)N1Cc1ccccc1", "note": "(stereo partly specified)", "Potency": "6.31 µM (active)"}, {"compound": "O=C(O)c1cccc2c1NC(C(=O)O)C1CC(Sc3ccccc3[N+](=O)[O-])C(Cl)C21", "note": "(stereo unspecified)", "Potency": "5.01 µM (active)"}, {"compound": "FC(F)(F)c1ccc2c(c1)N(CCCN1CCN(CCCl)CC1)c1ccccc1S2", "activity change, negative = inhibition": -0.395}, {"compound": "CC(C)N1C(=O)/C(=C/C=C/c2ccco2)C(=O)N(Cc2ccco2)C1=O", "Potency": "12.6 µM (active)"}, {"compound": "Clc1ccc(C(c2ccc(Cl)cc2)n2cc[n+](CC(OCc3ccc(Cl)cc3Cl)c3ccc(Cl)cc3Cl)c2)cc1", "note": "(stereo unspecified)", "Potency": "10 µM (active)"}, {"compound": "OC(c1ccncc1)(c1ccc(F)cc1)c1ccc(F)cc1", "activity change, negative = inhibition": -11.2}, {"compound": "COc1ccc(NC(=O)c2c(C)nn(Cc3ccccc3Cl)c2Cl)cc1Cl", "activity change, negative = inhibition": -1.79}, {"compound": "CCCC1=C(C(=O)OCC)C2(C(=O)Nc3ccc(C)cc32)C(C#N)=C(N)O1", "note": "(stereo unspecified)", "activity change, negative = inhibition": 0.66}, {"compound": "CC1Oc2cc3c(-c4c(O)cc(O)c5c(O)c6c(cc45)OC(C)C(C)C6=O)c(O)cc(O)c3c(O)c2C(=O)C1C", "note": "(stereo unspecified)", "Potency": "2 µM (active)"}, {"compound": "Cc1nn(Cc2ccc(Cl)cc2Cl)c(Cl)c1C(=O)Nc1ccc(OC(F)F)cc1", "activity change, negative = inhibition": -24.9}, {"compound": "COc1ccc(S(=O)(=O)Cc2ccc(C(=O)N3CCC4(CC3)OCCO4)o2)cc1", "activity change, negative = inhibition": -1.83}, {"compound": "CC(=Nc1ccc2c(c1)CCC2)c1c(O)n(C)c(=O)n(C)c1=O", "activity change, negative = inhibition": -8.7}, {"compound": "O=c1[nH]c(=O)n(Cc2ccc(F)cc2)c(O)c1C=NCCCn1ccnc1", "activity change, negative = inhibition": -2.32}, {"compound": "Nc1ccc(S(=O)(=O)N2CCCCC2c2cccnc2)cc1", "note": "(stereo unspecified)", "activity change, negative = inhibition": -0.331}, {"compound": "CCCCn1c(=O)c(C(=O)Nc2ccccc2S(N)(=O)=O)c(O)c2ccccc21", "Potency": "10 µM (active)"}]}]}
